Hits are enriched below; roughly 7.4% of the tested compounds scored in any of these assays.
FLuc modulator: firefly luciferase modulation, counter-screen for miR-21 project. purified FLuc, Km substrates, luminescence inhibition. Potency, µM (highest dose often 57.5 µM), inactives show top-dose activity change, negative = inhibition, hits mostly inhibitors. P08659. 360,000 compounds, 6.9% hits. AID 588342;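 also: plate controls were vehicle for no effect and reference inhibitor for full effect; nearly all actives have a fitted effect of over 55% in size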
Target sequence (P08659 whole entry, looked up): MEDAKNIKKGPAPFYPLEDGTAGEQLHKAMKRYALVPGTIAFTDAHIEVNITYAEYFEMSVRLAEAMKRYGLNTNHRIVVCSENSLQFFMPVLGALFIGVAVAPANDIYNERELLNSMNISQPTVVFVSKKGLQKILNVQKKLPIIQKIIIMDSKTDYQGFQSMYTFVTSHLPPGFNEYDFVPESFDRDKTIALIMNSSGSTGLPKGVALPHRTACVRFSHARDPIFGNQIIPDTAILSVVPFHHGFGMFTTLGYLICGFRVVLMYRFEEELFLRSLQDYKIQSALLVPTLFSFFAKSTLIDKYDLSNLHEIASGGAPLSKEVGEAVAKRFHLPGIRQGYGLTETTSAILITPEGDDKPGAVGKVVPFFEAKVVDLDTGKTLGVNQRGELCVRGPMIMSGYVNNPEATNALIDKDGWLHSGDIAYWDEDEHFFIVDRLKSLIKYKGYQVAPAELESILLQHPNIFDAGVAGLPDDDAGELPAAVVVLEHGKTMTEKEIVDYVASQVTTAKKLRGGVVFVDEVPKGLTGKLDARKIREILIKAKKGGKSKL
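Biochemical qHTS of compounds, final roughly 60 µM downward over six points, against 10 nM purified firefly luciferase using Km concentrations of substrates (10 uM D-luciferin, 10 uM ATP) in Tris acetate pH 7.5 buffer; luminescence output.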
SMN2 splice up: enhancers of SMN2 splice variant expression. 210,000 compounds, 2.8% hits. Potency, µM (series often up to 46.1 µM), without a hit: at the highest dose activity change, positive = activation, most hits filed as activators. AID 1458. HEK293 SMN2-luciferase splicing reporter, luminescence, 30-36 h; also: % of control where 0% means no effect; nearly all actives have a fitted effect of over 55% in size
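qHTS luciferase splicing reporter: luminescence rises when SMN2 exon 7 is included in transfected HEK293 cells. Compound exposure lasted 30-36 h at 37C, with 4.5 mM final sodium butyrate as control, followed by a ONE-Glo read.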
NPC1 promoter act: activates the NPC1 promoter. Huh7 NPC1 promoter luciferase reporter, 24 h. Potency, µM (top dose mostly 9.22 µM), without a hit: top-dose activation, most hits filed as activators. 320,000 compounds, 2.4% hits. AID 485313; also: % of control where 0% means no effect; nearly all actives have a fitted effect of over 60% in size
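Compounds in DMSO were transferred onto Huh7 NPC1-luciferase reporter cells pre-incubated 2 h; after 24 h at 37 °C, Amplite reagent was dispensed and luminescence recorded 10 min later.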
Rab9 promoter act: activates the Rab9 promoter | Huh7 Rab9 promoter-luciferase reporter, luminescence, 24 h | Potency, µM (series often up to 9.22 µM), for inactives: at the highest dose activation, negative = inhibition, hits mostly activators | 320,000 compounds, 2.8% hits | AID 485297; also: % of control where 0% means no effect; nearly all actives have a fitted effect of over 60% in size
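Rab9 promoter-driven luciferase in stably transfected Huh7 cells; 1500 cells/well rested 2 h, exposed to compound in DMSO for 24 h at 37 °C, 5% CO2. Luminescence read 10 min after adding luciferase reagent at ambient temperature.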
ELG1 genotox: genotoxicity induction in ELG1-luciferase HEK293T cells; 330,000 compounds, 1.3% hits; Potency, µM (top dose mostly 46 µM), without a hit: at the highest dose activity change, positive = activation, actives largely listed as activators; HEK293T ELG1-luciferase reporter, luminescence, 16 h; AID 504466; also: % of control where 0% means no effect; nearly all actives have a fitted effect of over 60% in size
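Reporter readout depends on ELG1 protein level, which increases with genetic stress. After 16 hr compound exposure at 37 °C, luciferase activity was quantified using ONE-Glo.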
* hit, by the source's call; ? = inconclusive; / = no result shown; [ ] = remark or other dose. Calls follow the shape of the dose curve; as a rule, active = well fitted curve in the direction sought with a large enough effect; inconclusive = small, poorly fitted or top-dose-only effect, or another doubt; inactive = no such curve, though single readings can be large; an effect the other way counts as inactive or inconclusive. Potency is read from the fitted curve at half-maximal effect.

SMILES	FLuc modulator	SMN2 splice up	NPC1 promoter act	Rab9 promoter act	ELG1 genotox
CCOCCc1nn2c(=O)cc(COC(=O)c3ccc(NC(=O)C(C)(C)C)cc3)nc2s1	-3%	/	/	/	/
C=C/C1=C/Cc2ccccc2[C@H](C[N+](=O)[O-])C(C(C)=O)(C(=O)OC)C1 (some centres undefined)	/	-11%	/	/	/
CCOc1ccc(Nc2nc3ccccc3n3cnnc23)cc1	13µM*	/	2%	-11%	-1%
O=C1c2ccccc2C(=O)N1c1cccc(-c2csc(Nc3ccc4c(c3)OCO4)n2)c1	2.1µM*	?	18%	29%	16%
O=C(Nc1cccnc1)c1cc(-c2ccc(Cl)cc2)on1	1.5µM*	18%	-2%	2%	9%
CC(=O)c1ccc(NC(=O)CCc2c(C)nn(-c3ccc(N4CCCCC4)nn3)c2C)cc1	8.5µM*	/	/	/	/
Cc1nn(-c2ccccc2)c(Cl)c1/C=N/NC(N)=O	?	/	18%	18%	?
COCC(=O)Nc1cc(C(=O)NCCc2ccccc2)ccc1Cl	?	0.63µM*	1.8µM*	2µM*	?
O=C(OCCCCOC(=O)c1ccccc1)c1ccccc1	-1%	/	-7%	-6%	-2%
Cc1ccc(S(=O)(=O)N/N=C/c2c(F)cccc2Cl)cc1	1%	-5%	0%	3%	-2%
CN1CCc2ccccc2[C@@H]1Cc1ccccc1NC(=O)c1sc2ccccc2c1Cl	/	3%[9.22 µM]	/	/	/
CCc1ccc(C(=O)Nc2cccc(-c3nn[nH]n3)c2)s1	1.5µM*	/	2%	23%	0%
CC1(c2ccccc2)NC(=O)N(CC(=O)NCC2CCCO2)C1=O (centres undefined)	6%	/	-3%	-1%	1%
CC(C)c1ccc(-c2nc3ccccc3s2)cc1	0.076µM*	/	-18%	-37%	-9%
CCN(CC)c1ccc2cc(-c3nnc(-c4ccccc4)o3)c(=O)oc2c1	?	11µM*	2.8µM*	?	?
CC1=C(c2ccc(C)cc2)[N+](=O)C(C)(C)N1[O-]	9.5µM*	/	25%	4µM*	?
Cc1cc(C)nc(Nc2nc3ccccc3[nH]2)n1	?	13µM*	?	?	?
CN(Cc1ccccc1)C(=O)CSc1nc2ccccc2n1Cc1ccccc1F	0%	/	/	/	/
COc1ccc(N2C(=O)c3ccccc3NC23CCCCC3)cc1	11µM*	13µM*	2.8µM*	2.5µM*	?
Cc1ccc(NC(=O)CNCc2cccs2)cc1Br	?	/	18%	10%	6%
O=C(Cc1cccc(C(F)(F)F)c1)Nc1cc(S(=O)(=O)N2CCOCC2)ccc1N1CCCC1	/	/	-4%	4%	0%
COc1ccc(NC(=O)c2cccc(NC(=O)c3ccccc3)c2)cc1	?	/	?	?	4%
CCCC[C@H]1C[C@@H]1[C@@H]1N(P(=O)(c2ccccc2)c2ccccc2)C[C@@](O)(c2ccccc2)CC12CC2	/	-38%	/	/	/
O=S(=O)(Cc1ccccc1Cl)NCCc1ccccc1	-2%	23%	0%	2%	3%
Cc1oc(-c2cccc(C(F)(F)F)c2)nc1CN1CCOCC1	27µM*	/	13%	?	?
SMILES	FLuc modulator	SMN2 splice up	NPC1 promoter act	Rab9 promoter act	ELG1 genotox
CC(C)(C)c1ccc(C(=O)NNC(=O)CNC(=O)c2cccs2)cc1	/	/	/	/	4%
COC(=O)c1ccc(C(NC(=O)OCc2ccccc2)/C(C)=C/[C@@H](C)C(=O)NCCc2c[nH]c3ccc(OC)cc23)cc1 (some centres undefined)	/	-10%	/	/	/
Cc1oc(C(C)(C)C)cc1C(=O)Nc1cccc(/C=C\C(=O)O)c1	8.5µM*	8%	2%	2%	9%
CCc1ccc2oc(C(=O)Nc3cccnc3)c(C)c2c1	2.1µM*	/	?	4µM*	4.1µM*
Cc1ccc(OCC(=O)Nc2cccc(C(=O)OCc3cc(=O)n4nc(C)sc4n3)c2)cc1	9.5µM*	/	/	/	/
C[C@H](CO)N1C[C@H](C)[C@@H](CN(C)Cc2ccncc2)Oc2c(cccc2N(C)C)C1=O	/	/	/	/	4%
COc1ccc(OC)c(S(=O)(=O)Nc2cc3c4c(c2)C(C)C(=O)N4CCC3)c1 (centres undefined)	-2%	/	-2%	0%	2%
Cc1cccc(-c2noc(-c3ccno3)n2)c1	21µM*	/	29%	?	?
CC(C)c1ccc(C(=O)NCc2ccc(Cl)cc2)cc1	?	16µM*	14%	?	24%
Cc1ccc(Nc2nc(N)nc(COC(=O)C3=COCCO3)n2)cc1	13µM*	/	2µM*	2.8µM*	?
O=C(CNC(=O)c1ccc(-c2ccccc2)cc1)OCc1ccc(Br)cc1	21µM*	3.5µM*	16%	28%	11%
CC(C)(C)C(=O)Nc1nc2cc3c(cc2s1)OCO3	4.8µM*	/	2µM*	1.1µM*	?
O=C(c1ccccc1)C1CN(c2ccccc2)CC1c1ccc(Cl)cc1 (centres undefined)	-1%	-21%	2%	-2%	2%
NC(=O)c1sc2nc3c(c(-c4ccc(Cl)cc4)c2c1N)CCCC3	3%	26%	-4%	-3%	-34%
Cc1ccc(-c2csc(NC(=S)NC(=O)c3ccco3)n2)cc1	?	8%	-1%	1%	3%
COc1cccc(C=Nc2ccc3c(c2)CCC3)c1O	2.7µM*	/	-5%	-1%	6%
COCCn1c(=S)[nH]c2sc3c(c2c1=O)CCC(C)C3 (centres undefined)	17µM*	/	-1%	3%	-7%
O=C(NC1CC1)c1ccc(Cn2c(SCc3ccccc3F)nc3cccnc32)cc1	4.8µM*	/	/	/	/
CCOC(=O)N1CCN(C(=O)COC(=O)CNC(=O)c2ccc(OCC)c(OCC)c2)CC1	0%	/	-3%	0%	-1%
CN(C)c1ccc(/C=C/C(=O)c2ccccc2O)cc1	0.6µM*	/	3.5µM*	?	?
CN1CCN(c2ccc(NC(=O)c3ccc(Br)o3)cc2)CC1	12µM*	/	1.6µM*	?	16µM*
O=C(/C=C/c1ccc(O)c(O)c1)c1ccccc1O	8.5µM*	/	0%	-18%	?
c1ccc(Nc2nc(-c3cccs3)cs2)nc1	0.76µM*	3.2µM*	?	?	?
CC(OC(=O)c1ccc(NC(=O)CC#N)cc1)C(=O)Nc1nc(-c2ccccc2)cs1 (centres undefined)	2%	/	11%	16%	23µM*
O=C(/C=C/c1ccco1)Nc1ccccc1N1CCCC1	-9%	15%	11%	14%	-1%
COc1cc(OC)cc(C(=O)N2CCN(C(=O)COc3ccc(C)cc3)CC2)c1	24µM*	-1%	/	/	/
O=C(CCS(=O)(=O)c1cccc2nsnc12)NCc1ccccc1Cl	1%	?	0%	10%	-5%
CCn1c(-c2ccccc2)csc1=Nc1ccc(O)cc1	8.5µM*	?	2.8µM*	2.2µM*	?
Cc1ccc(Nc2nc(COC(=O)COc3ccc(C=O)cc3)cs2)cc1	2.7µM*	35µM*	?	?	?
